Experimental data taken from PubChem BioAssay (NCATS).
“And” between values parts separate entries of the source, which are not always exact repeats. Identical values can stand only once. Records with an inconclusive call do not appear. The source holds several records for some structures; these can differ, active in one and inactive in another. The source made the active and inactive calls. Unless noted, calls follow the shape of the full dose curve.

What was measured:
[1] = Primary qHTS for Huh7 cytotoxicity: counterscreen for inhibitors of MERS-S pseudotyped particle cell entry (AID 1479147); conditions: outcome: dose series up to 57.1 µM unless noted
[2] = Primary qHTS for inhibitors of MERS-S pseudo-typed particle cell entry (AID 1479149); conditions: outcome: dose series up to 57.1 µM unless noted; also: nearly all actives have a fitted effect of over 60% in size; as to activity change, negative = inhibition: % is scaled to controls: 0 for no effect and ±100 for the full control effect
[3] = Primary qHTS for Vero E6 cytotoxicity: counterscreen for inhibitors of SARS-S pseudo-typed particle cell entry (AID 1479150); conditions: outcome: dose series up to 57.1 µM unless noted
[4] = Cytotoxicity counterscreen for inhibitors of SARS-CoV-2 cell entry (AID 1645845); conditions: outcome: dose series up to 57.1 µM unless noted; also: nearly all actives have a fitted effect of over 50% in size
In short: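 48 h compound treatment (after 1 h preincubation), HEK293-ACE2 cells, 37 C/5% CO2; ATP luminescence endpoint; normalized to cell wells and media blanks.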

[5] = Primary qHTS to identify inhibitors of SARS-CoV-2 cell entry (AID 1645846); conditions: SARS-CoV-2 pseudovirus cell entry assay, luminescence; activity change, negative = inhibition: at 57.1 µM (top of the series) unless noted; also: nearly all actives have a fitted effect of over 45% in size; also: potency is read from the fitted curve at half-maximal effect
In short: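 HEK293 cells stably expressing human ACE2, pre-treated 1 h with compound, then infected with MLV particles pseudotyped with Wuhan-Hu-1 spike (C-terminal 19-aa truncation). Luciferase luminescence after 48 h at 37 °C, normalised to spike PP and bald PP.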

[6] = target: Glutathione peroxidase 1 (Homo sapiens) (UniProt P07203); assay: Primary qHTS Assay for Inhibitors of Recombinant Selenoprotein Glutathione Peroxidase 1 (GPX1) (AID 1845191; active = well fitted curve in the direction sought with a large enough effect; an effect the other way counts as inactive or inconclusive; also: % is scaled to controls: 0 for no effect and ±100 for the full control effect; nearly all actives have a fitted effect of over 65% in size)
In short: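 10 nM GPX1 + cpd, 30 min RT; start w/ 1 mM GSH, 0.5 mM cumene hydroperoxide, 0.5 mM NADPH, 100 nM GR, 0.01% BSA; buffer 50 mM Tris-HCl pH 7.5, 2 mM EDTA, 150 mM NaCl; Fl 340/450, 0 & 15 min.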

[7] = target: Phospholipid hydroperoxide glutathione peroxidase GPX4 (Homo sapiens) (UniProt P36969); assay: Primary qHTS Assay for Inhibitors of Recombinant Selenoprotein Glutathione Peroxidase 4 (GPX4) (AID 1845192; active = well fitted curve in the direction sought with a large enough effect; an effect the other way counts as inactive or inconclusive; also: % is scaled to controls: 0 for no effect and ±100 for the full control effect; nearly all actives have a fitted effect of over 65% in size)
In short: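 NADPH consumption, followed by fluorescence at 340/450 nm between 0 and 15 min, reports GPX4 activity via coupled glutathione reductase (100 nM). Enzyme 200 nM was pre-exposed to compound 30 min; 0.5 mM cumene hydroperoxide and 1 mM GSH served as substrates.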

[8] = Cell Viability - LYMP2-007 (AID 979; active = well fitted curve in the direction sought with a large enough effect; an effect the other way counts as inactive or inconclusive;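 also: potency is read from the fitted curve at half-maximal effect; cells exposed to compound for 24 h before reading; nearly all actives have a fitted effect of over 60% in size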)
In short: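 Human lymphoblastoid cells (2500/well) were plated in complete medium, incubated 5 hr at 37 C, then exposed to compounds for 24 hr at 37 C. Intracellular ATP was read by CellTiter-Glo luminescence after 30 min at room temperature; AC50 from Hill fits.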

[9] = target: Estrogen receptor (Homo sapiens) (UniProt P03372); assay: qHTS assay for small molecule antagonists of estrogen receptor alpha signaling (AID 588513; active = well fitted curve in the direction sought with a large enough effect in the signal ratio, with a control signal flat, not every such curve was filed as active; the % refers to the signal ratio; also: % is scaled to controls: 0 for no effect and ±100 for the full control effect)
In short: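 ER-alpha-UAS-bla GripTite HEK 293 cells in 2% charcoal/dextran-treated FBS medium; compounds titrated (1:2, duplicate), then stimulated with 0.5 nM 17-beta-estradiol for 18 h at 37C. CCF4 beta-lactamase fluorescence; Hill-fit IC50 and efficacy.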

[10] = target: Glucocorticoid receptor (Homo sapiens) (UniProt P04150); assay: qHTS assay for small molecule agonists of glucocorticoid receptor signaling (AID 588532; active = well fitted curve in the direction sought with a large enough effect in the signal ratio, with a control signal flat; the % refers to the signal ratio;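 also: 100% = dexamethasone at 0.1 µM and 0% = DMSO only wells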); conditions: HeLa MMTV-bla, beta-lactamase ratio, agonist, 18 h; stronger effect = higher value; percent of dexamethasone control, DMSO zero
In short: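 Using MMTV-bla HeLa cells in medium with 1% stripped FBS and 25 mM HEPES, compounds were titrated and incubated overnight-length (18 h). Beta-lactamase cleavage of CCF4 was quantified by dual-emission fluorescence.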

[11] = target: Peroxisome proliferator-activated receptor delta (Homo sapiens) (UniProt Q03181); assay: qHTS assay for small molecule agonists of peroxisome proliferator-activated receptor delta signaling (AID 588534);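 also: 0% = DMSO basal wells and 100% = positive control agonist at 10 µM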
In short: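 Cell-based beta-lactamase reporter assay run in agonist mode: cells seeded and incubated 5 hrs at 37 C, compounds added and incubated 18 hrs at 37 C. CCF4 dye fluorescence read after 2 hrs at RT; EC50 and efficacy from Hill fits.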

[12] = target: Peroxisome proliferator-activated receptor gamma (Homo sapiens) (UniProt P37231); assay: qHTS assay for small molecule antagonists of peroxisome proliferator-activated receptor gamma signaling (AID 588537; active = well fitted inhibition curve with a large enough effect in the signal ratio, with a control signal flat, not every such curve was filed as active; the % refers to the signal ratio;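 also: reporter cells co-stimulated with 50 nM rosiglitazone agonist during compound treatment; % of control where 0% means no effect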)
In short: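 Inhibitors of agonist-stimulated UAS-bla reporter activity were sought in HEK293 cells; rosiglitazone (50 nM) defined full signal and DMSO baseline. Curves fitted to Hill model gave IC50 and efficacy.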

[13] = target: Thyroid hormone receptor beta (Homo sapiens) (UniProt P10828); assay: qHTS assay for small molecule antagonists of thyroid hormone receptor beta signaling (AID 588547; active = well fitted inhibition curve with a large enough effect in the signal ratio, with a control signal flat, not every such curve was filed as active; the % refers to the signal ratio;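 also: cells stimulated with 0.4 nM T3 agonist during compound exposure; % is scaled to controls: 0 for no effect and ±100 for the full control effect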); conditions: TR-UAS-bla HEK293, beta-lactamase ratio, antagonist mode, 18 h
In short: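 Inhibition of T3-driven (0.4nM final) beta-lactamase reporter activity was measured over 0.59 nM to 92 uM compound after 18 h at 37 C. The cells were GripTite HEK293 TR-UAS-bla in charcoal/dextran-stripped serum, with CCF4 ratio read-out and IC50 from Hill fits.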

[14] = qHTS assay for small molecule agonists of the antioxidant response element (ARE) signaling pathway (AID 651741; active = well fitted activation curve with a large enough effect in the signal ratio; the % refers to the signal ratio; also: potency is read from the fitted curve at half-maximal effect; as to activation: % of control where 0% means no effect)
In short: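 Seeding 2,000 ARE-bla HepG2 cells per well preceded a 5 h incubation at 37 C/5% CO2 and a 16 h compound exposure at 37 C. Beta-lactamase reporter activity was then quantified by fluorescence after 2 h with LiveBLAzer B/G FRET substrate.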

[15] = qHTS assay for small molecule agonists of the antioxidant response element (ARE) signaling pathway measured by Nrf2-dependant transcriptional activity (AID 720636; active = well fitted curve in the direction sought with a large enough effect in the repeat runs; an effect the other way counts as inactive or inconclusive;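 also: HepG2 cells with an ARE-driven luciferase reporter; % of control where 0% means no effect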)
In short: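 ONE-Glo luminescence, read 30 min after reagent addition at room temperature, reflected ARE reporter activity in HepG2 cells that had been incubated with compound for 16 hr at 37 C in 1% dialyzed FBS.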

[16] = KB-8-5-11 P-gp reporter qHTS against the NCATS DSHEA and TCM libraries (AID 1919977; active = well fitted curve in the direction sought with a large enough effect; an effect the other way counts as inactive or inconclusive; also: 0% is about no effect)
In short: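 P-gp-overexpressing KB-8-5-11 cells were screened in colchicine-free medium at 500 cells/well, as a titration series. Cells were exposed for 72 h at 37C. Viability was read by CellTiter-Glo luminescence after 30 min at room temperature.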

Peroxisome proliferator-activated receptor delta (Homo sapiens), sequence (Q03181 whole entry, looked up): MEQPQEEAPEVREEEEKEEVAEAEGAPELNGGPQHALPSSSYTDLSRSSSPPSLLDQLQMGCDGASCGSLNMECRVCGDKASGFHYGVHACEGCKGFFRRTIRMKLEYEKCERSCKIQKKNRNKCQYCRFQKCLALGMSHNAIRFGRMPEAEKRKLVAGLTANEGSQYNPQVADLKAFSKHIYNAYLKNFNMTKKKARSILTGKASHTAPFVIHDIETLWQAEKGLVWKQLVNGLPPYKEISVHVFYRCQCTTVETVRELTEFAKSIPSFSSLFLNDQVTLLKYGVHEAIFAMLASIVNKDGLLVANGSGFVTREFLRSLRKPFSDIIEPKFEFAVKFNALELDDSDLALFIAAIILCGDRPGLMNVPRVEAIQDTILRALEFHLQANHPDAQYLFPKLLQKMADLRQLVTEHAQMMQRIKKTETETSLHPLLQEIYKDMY
Estrogen receptor (Homo sapiens), sequence (P03372 whole entry, looked up): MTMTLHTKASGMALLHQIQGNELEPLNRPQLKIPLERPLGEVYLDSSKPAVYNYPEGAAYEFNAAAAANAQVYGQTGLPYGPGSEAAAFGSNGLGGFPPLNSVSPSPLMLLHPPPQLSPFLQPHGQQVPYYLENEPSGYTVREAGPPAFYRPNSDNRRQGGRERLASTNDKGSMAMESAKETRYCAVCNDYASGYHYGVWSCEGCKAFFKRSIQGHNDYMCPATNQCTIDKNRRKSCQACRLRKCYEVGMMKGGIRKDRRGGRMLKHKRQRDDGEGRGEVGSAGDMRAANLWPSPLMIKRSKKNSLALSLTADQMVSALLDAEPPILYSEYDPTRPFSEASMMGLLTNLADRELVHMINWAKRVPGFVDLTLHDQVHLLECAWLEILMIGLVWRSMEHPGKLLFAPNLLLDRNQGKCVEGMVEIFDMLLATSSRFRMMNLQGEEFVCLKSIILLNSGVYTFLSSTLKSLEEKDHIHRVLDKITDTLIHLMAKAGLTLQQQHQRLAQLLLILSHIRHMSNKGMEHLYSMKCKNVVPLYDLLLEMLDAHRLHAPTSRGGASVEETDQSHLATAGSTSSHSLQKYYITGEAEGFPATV
Thyroid hormone receptor beta (Homo sapiens), sequence (P10828 whole entry, looked up): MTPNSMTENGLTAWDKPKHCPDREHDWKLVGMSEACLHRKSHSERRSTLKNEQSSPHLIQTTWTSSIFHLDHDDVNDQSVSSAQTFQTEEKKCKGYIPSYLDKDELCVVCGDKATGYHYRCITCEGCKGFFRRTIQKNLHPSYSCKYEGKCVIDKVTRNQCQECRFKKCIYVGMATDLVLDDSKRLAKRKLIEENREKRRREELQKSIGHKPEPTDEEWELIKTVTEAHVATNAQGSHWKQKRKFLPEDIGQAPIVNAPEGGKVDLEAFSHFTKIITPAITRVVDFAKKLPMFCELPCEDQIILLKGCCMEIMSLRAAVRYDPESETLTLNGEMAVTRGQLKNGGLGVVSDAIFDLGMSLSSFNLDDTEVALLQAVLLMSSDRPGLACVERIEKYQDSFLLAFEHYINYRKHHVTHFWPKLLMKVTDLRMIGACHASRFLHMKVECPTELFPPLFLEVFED
Phospholipid hydroperoxide glutathione peroxidase GPX4 (Homo sapiens), sequence (P36969 whole entry, looked up): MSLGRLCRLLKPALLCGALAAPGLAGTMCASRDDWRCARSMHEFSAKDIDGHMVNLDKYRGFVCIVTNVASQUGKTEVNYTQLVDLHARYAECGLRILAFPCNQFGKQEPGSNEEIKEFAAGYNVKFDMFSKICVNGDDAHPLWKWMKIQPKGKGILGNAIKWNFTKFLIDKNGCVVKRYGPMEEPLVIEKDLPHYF
Glutathione peroxidase 1 (Homo sapiens), sequence (P07203 whole entry, looked up): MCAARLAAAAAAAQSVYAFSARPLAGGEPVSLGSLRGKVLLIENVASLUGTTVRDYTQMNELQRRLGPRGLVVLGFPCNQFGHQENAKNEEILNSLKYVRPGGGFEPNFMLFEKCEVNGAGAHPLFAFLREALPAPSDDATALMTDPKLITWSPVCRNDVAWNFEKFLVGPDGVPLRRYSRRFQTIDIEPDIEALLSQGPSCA
Glucocorticoid receptor (Homo sapiens), sequence (P04150 whole entry, looked up): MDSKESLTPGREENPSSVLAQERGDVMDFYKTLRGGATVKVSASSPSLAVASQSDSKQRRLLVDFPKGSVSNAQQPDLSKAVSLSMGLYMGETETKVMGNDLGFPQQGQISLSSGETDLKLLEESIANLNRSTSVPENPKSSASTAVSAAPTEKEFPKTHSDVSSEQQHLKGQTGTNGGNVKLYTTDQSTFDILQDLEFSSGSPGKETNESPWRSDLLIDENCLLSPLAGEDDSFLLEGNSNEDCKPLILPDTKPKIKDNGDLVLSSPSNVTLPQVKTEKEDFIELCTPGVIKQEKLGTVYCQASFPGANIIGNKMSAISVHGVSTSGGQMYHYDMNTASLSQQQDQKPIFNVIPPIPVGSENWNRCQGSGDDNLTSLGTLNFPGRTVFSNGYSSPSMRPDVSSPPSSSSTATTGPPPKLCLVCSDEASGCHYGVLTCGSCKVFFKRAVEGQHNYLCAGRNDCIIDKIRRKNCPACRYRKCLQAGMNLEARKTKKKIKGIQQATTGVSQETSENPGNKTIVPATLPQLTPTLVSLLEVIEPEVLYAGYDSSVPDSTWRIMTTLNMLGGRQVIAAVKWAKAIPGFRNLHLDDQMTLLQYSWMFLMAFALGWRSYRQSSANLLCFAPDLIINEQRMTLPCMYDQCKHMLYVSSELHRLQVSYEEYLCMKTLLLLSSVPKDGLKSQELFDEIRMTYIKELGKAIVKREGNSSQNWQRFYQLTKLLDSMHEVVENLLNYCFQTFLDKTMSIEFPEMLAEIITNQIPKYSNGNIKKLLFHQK
Peroxisome proliferator-activated receptor gamma (Homo sapiens), sequence (P37231 whole entry, looked up): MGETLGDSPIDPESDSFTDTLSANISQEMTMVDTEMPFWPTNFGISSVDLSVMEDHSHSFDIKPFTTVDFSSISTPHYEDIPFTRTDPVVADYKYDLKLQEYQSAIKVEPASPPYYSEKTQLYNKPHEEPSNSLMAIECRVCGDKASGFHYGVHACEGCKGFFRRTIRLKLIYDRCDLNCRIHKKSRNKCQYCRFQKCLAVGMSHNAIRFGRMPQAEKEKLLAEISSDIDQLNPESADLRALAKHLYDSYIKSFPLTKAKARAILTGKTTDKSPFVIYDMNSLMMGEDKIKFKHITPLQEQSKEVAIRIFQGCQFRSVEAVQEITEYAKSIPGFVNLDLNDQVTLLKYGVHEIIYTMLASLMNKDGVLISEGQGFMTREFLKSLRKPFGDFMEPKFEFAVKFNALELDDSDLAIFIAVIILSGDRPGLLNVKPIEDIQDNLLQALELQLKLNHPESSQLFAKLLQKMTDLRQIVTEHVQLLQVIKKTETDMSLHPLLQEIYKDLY

CCCC(=O)Nc1c(I)cc(I)c(CC(CC)C(=O)O)c1I (configuration not stated)
inactive: Potency [1] | Potency [2] | Potency [3] | Potency [4]
-27.1%: activity change, negative = inhibition [5]

CCC(=O)O[C@H]1CC[C@H]2[C@@H]3CC[C@H]4CC(=O)[C@H](C)C[C@]4(C)[C@H]3CC[C@]12C
inactive: Potency [1] | Potency [2] | Potency [3] | Potency [4] | Potency [6] | Potency [7]
-28.3%: activity change, negative = inhibition [5]

CO[C@@H]1C[C@H](O[C@H]2[C@H](C)[C@H](O[C@@H]3O[C@@H](C)C[C@@H](N(C)C)[C@H]3OC(C)=O)[C@H](C)C[C@]3(CO3)C(=O)[C@H](C)[C@H](OC(C)=O)[C@H](C)[C@H](C)OC(=O)[C@@H]2C)O[C@H](C)[C@H]1OC(C)=O
-34.5%: activity change, negative = inhibition [5]
inactive: Potency [1] | Potency [2] | Potency [3] | Potency [4]

CC(C)CCC[C@@H](C)[C@H]1CC[C@H]2[C@@H]3CC=C4C[C@@H](O)CC[C@]4(C)[C@@H]3CC[C@]12C
inactive: Potency [1] | Potency [2] | Potency [3] | Potency [4] | Potency [5]

CC1CCC(C(C)C)C(OC(=O)c2ccccc2O)C1 (configuration not stated)
inactive: Potency [1] | Potency [2] | Potency [3] | Potency [4] | Potency [5]

Cc1ccc(Sc2ccccc2N2CCNCC2)c(C)c1
inactive: Potency [1] | Potency [2] | Potency [3] | Potency [4]
-7.77%: activity change, negative = inhibition [5]
active: Potency [5] 22.4 µM

CCCCC(C)(O)CC=C[C@H]1[C@H](O)CC(=O)[C@H]1CCCCCCC(=O)OC (some centres not stated)
inactive: Potency [1] | Potency [2] | Potency [3] | Potency [4] | Potency [5]

O=C(O)CC(O)(CC(=O)O)C(=O)O
active: Potency [8] 50.1 µM
inactive and 54.5 µM (active): Potency [14]
-17.5%: activity change, negative = inhibition [5]
inactive: Potency [9] | activation [10] 1.56% | outcome [11] | Potency [12] | activity change % (negative = inhibition) [13] -10.8% and 10.6% | outcome [15] | Potency [1] | Potency [2] | Potency [3] | Potency [4] | Potency [16]

C[N@+]12CCCC[C@@H]1CCC(=C(c1cccs1)c1cccs1)C2
inactive: Potency [1] | Potency [2] | Potency [3] | Potency [4]
-20.7%: activity change, negative = inhibition [5]
